# In PMC4336329 (PLoS ONE, 2015):
# The campaign covered roughly 310,000 compounds. About 14,000 (4.5%) showed an effect of 50% or more. The effect is printed as a negative number. The entries come from a sample that favours strong results as a whole.
# Target: human ether-à-go-go-related gene (hERG) potassium channel (human, UniProt Q12809)
# Assay: primary screen, population patch clamp on CHO cells stably expressing hERG; higher = less effect of the substance
# 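Also: peak tail current of the secondary pulse compared with the same well before compound.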
# Sequence of human ether-à-go-go-related gene (hERG) potassium channel (Q12809 whole entry, looked up): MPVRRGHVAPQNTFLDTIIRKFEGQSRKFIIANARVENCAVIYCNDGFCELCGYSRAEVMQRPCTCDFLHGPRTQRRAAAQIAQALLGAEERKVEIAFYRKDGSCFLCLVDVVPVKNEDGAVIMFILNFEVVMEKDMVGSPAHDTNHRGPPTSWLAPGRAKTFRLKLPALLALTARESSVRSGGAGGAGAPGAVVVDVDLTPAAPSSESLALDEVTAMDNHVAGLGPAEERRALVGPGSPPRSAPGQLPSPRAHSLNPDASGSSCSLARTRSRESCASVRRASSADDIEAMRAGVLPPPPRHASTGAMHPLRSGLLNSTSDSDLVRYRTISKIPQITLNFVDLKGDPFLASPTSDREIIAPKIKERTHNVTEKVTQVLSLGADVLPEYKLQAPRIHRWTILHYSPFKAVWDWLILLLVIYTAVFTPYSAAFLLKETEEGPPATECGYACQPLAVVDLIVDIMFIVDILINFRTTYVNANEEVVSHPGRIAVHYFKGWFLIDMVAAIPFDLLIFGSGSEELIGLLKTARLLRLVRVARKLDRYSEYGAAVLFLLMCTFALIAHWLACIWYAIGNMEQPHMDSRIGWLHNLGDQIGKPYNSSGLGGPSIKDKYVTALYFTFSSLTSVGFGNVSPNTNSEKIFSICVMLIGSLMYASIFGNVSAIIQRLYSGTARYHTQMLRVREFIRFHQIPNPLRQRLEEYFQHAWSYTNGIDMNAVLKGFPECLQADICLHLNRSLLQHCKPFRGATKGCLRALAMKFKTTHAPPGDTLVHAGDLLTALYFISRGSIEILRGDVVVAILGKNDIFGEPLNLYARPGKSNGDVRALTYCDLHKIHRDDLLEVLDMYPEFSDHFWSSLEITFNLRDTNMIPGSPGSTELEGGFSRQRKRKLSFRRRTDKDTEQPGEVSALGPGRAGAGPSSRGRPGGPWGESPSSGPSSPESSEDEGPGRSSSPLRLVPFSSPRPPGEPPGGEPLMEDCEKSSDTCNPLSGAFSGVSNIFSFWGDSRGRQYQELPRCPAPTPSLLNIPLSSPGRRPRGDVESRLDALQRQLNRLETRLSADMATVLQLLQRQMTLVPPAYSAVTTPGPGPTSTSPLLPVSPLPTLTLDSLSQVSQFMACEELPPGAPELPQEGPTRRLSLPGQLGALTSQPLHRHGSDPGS
row,Compound,"hERG current change (%, negative = inhibition) at 10uM [%]"
1,CCOn1c(=O)c(-c2ccc(Br)cc2)[n+]([O-])c2ccccc21,13.6
2,CCOc1ccc2nc(NS(=O)(=O)Cc3ccccc3)sc2c1,9.15
3,CCn1cc(CNC(=O)c2cc(-c3cc(OC)ccc3OC)nc3ccccc23)c(C)n1,-53.9
4,O=C(N/N=C/c1ccc(-c2cccc(C(F)(F)F)c2)o1)c1ccccc1Br,3.21
5,Cc1oc(-c2ccc(C(F)(F)F)cc2)nc1CN(Cc1ccccn1)C[C@@H]1CCC(=O)N1,-38.2
6,CCOC(=O)C1(Cc2ccccc2C)CCCN(Cc2ccc(NC(C)=O)cc2)C1 (centres unmarked),11.5
7,COc1ccc2c(c1)c(C(=O)N1CCN(C)CC1)c(C)n2-c1ccccc1,-44
8,Cc1cc(OCC(=O)NCc2ccncc2)c2c3c(c(=O)oc2c1)CCCC3,-62.2
9,Cc1ccc(C)c(NC(=O)COC(=O)CCCN=C2NS(=O)(=O)c3ccccc32)c1,4.55
10,CC(C)(CC(=O)N1CCN(c2ccc(Cl)cc2)CC1)CC1=NS(=O)(=O)c2ccccc2N1,-61.1
11,c1ccc(CN2CCC(Nc3ncnc4sccc34)CC2)cc1,-66.9
12,CCOC(=O)C(NC(=O)Nc1cccc(C)n1)(OCC(F)(F)F)C(F)(F)F (centres unmarked),5.06
13,Cc1ncc(CN2CCC(C(=O)Nc3ccc(-n4cccn4)cc3)CC2)s1,-21.2
14,O=C(CN1CCN(S(=O)(=O)c2cc(Cl)ccc2Cl)CC1)Nc1ccc2c(c1)OCCO2,-23.2
15,O=C(NCc1ccco1)C1CCCN(S(=O)(=O)c2ccc(Cl)cc2)C1 (centres unmarked),-13.2
16,CCCCNC(=S)NNC(=O)c1ccc2c(c1)OCO2,5.46
17,Cc1oc(-c2ccc3ccccc3c2)nc1CN(C)C(C)c1ccncn1 (centres unmarked),-49.8
18,CC(C)N1CCN(CCCc2ccccc2)CC1CCO (centres unmarked),-4.39
19,CCOC(=O)C1CCCN(CCC(=O)Nc2c(C(=O)OC)[nH]c3cc(OC)ccc23)C1 (centres unmarked),-59.6

row,Compound,"hERG current change (%, negative = inhibition) at 10uM [%]"
1,Cc1ccc(OCC(=O)N2CCc3ccccc3C2)cc1,-3.37
2,O=C1COc2ccc(C(=O)COC(=O)c3ncc(Cl)c(Cl)c3Cl)cc2N1,36.6
3,O=C(CN1CCN(Cc2ccccc2F)C1=O)NC1CCCC1,1.87
4,CC(=O)OC1COC(n2c(O)c(N=NC(N)=S)c3ccccc32)C(OC(C)=O)C1OC(C)=O (centres unmarked),15.8
5,CC(C)C(NC(=O)COc1ccc2ccccc2c1)C(=O)N/N=C/C=C/c1ccccc1 (centres unmarked),14.8
6,CCn1c(C)nnc1SCC(=O)Nc1ccc(Cl)cc1,10.3
7,CC(NC(=O)COC(=O)c1cc([N+](=O)[O-])ccc1N1CCOCC1)c1ccc(F)cc1 (centres unmarked),-56.8
8,CCOc1ccccc1NC(=O)N1CCC(C(=O)c2ccc(F)cc2)CC1,-32
9,CC(=O)NC1CC2CCCC(C1)N2CC(=O)N1CCCc2ccccc21 (centres unmarked),-7.15
10,N#Cc1nc(-c2ccco2)oc1NCCCn1ccnc1,-19.7
11,CC(=O)NCCn1c(SCc2ccc(C)cc2)nc2ccccc2c1=O,-31.2
12,N#Cc1nccnc1N1CCN(C(=O)Nc2ccccc2)CC1,5.22
13,CCCn1c(SCC(=O)Nc2c(C)cccc2CC)nnc1C(C)C,3.71
14,COc1ccc(NC(=O)CN(C)S(=O)(=O)c2cccc3nsnc23)cc1,-21.9
15,O=C(CN1CCN(S(=O)(=O)c2ccc(F)cc2)CC1)Nc1cccc(C(F)(F)F)c1,-55.5
16,CN(CC(=O)Nc1ccc(C(N)=O)cc1)CC(=O)Nc1ccccc1Br,11
17,Cl.O=C(CN1CCN(C(=O)c2cccs2)CC1)NC1CCCCC1,-1.7
18,CCc1ccc(S(=O)(=O)NCCc2cn3cccc(C)c3n2)s1,-16.2
19,O=C(N/N=C\c1ccc(O)c([N+](=O)[O-])c1)C1COc2ccccc2O1 (centres unmarked),-4.56

row,Compound,"hERG current change (%, negative = inhibition) at 10uM [%]"
1,COc1ccc(NC(=O)/C(C#N)=C\c2ccc(OCc3ccc(C(=O)O)cc3)c(OC)c2)cc1,3.69
2,C=CCSC1=C(C#N)C(c2ccccc2OC)CC(=O)N1 (centres unmarked),-2.19
3,CC(C)NC(=S)N(CCc1ccncc1)C(C)C,17.3
4,Cc1nnc(SCc2nc3ccccc3s2)n1-c1ccccc1,2.82
5,Cc1cc(C)nc(N2CCC(C(=O)NCc3ccccc3F)CC2)n1,27
6,CN1CCNC(=O)C1CC(=O)N1CC=C(c2ccc(F)cc2)CC1 (centres unmarked),-3.88
7,COCC(=O)N1CCC(Oc2ccc(C(=O)N3CCCCCCC3)cc2)CC1,22.7
8,CCn1cc(C(=O)N2CCc3ccccc3C2)c(=O)c2cc(S(=O)(=O)N3CCCCC3)ccc21,-40.7
9,c1ccc(-c2nnc(OCc3cccnc3)c3ccccc23)cc1,-83.2
10,Cn1cc(CN2CCCC(CO)(Cc3cccc(Cl)c3)C2)cn1 (centres unmarked),-17.1
11,CCOC(=O)C1(Cc2ccccc2)CCN(Cc2cc(=O)c3ccccc3[nH]2)CC1,13.5
12,COc1cc(/C=N\NC(=O)c2ccc(Cn3cc(Br)c([N+](=O)[O-])n3)o2)cc(OC)c1O,-11.9
13,COc1ccc(C(=O)CN(C(=O)c2ccc(Cl)cc2)N2C(=O)C3CCCCC3C2=O)cc1 (centres unmarked),-6.63
14,CC(=O)N1N=C(c2ccccc2)CC1c1ccc2c(c1)OCO2 (centres unmarked),1.98
15,CC(C)c1ccc(C(=O)N2CCCN(C(=O)c3ccc(C(C)C)cc3)CC2)cc1,-32.9
16,Cc1ccc(C)c(-n2cc(CNC(C)Cn3cncn3)c(-c3ccccc3)n2)c1 (centres unmarked),-45.6
17,NS(=O)(=O)c1ccc(CNC(=S)NCc2ccc(F)cc2)cc1,9.61
18,CCCCCSc1cc(O)c(C(CNC)C(C)C)cc1OC.O=C(O)/C=C\C(=O)O (centres unmarked),-12.9
